Assay outcomes deposited in PubChem BioAssay by Center for Chemical Genomics, University of Michigan.
Dicer processing: blocks human Dicer maturation of pre-miR-21; Q9UPY3; z-score at 25 µM; AID 1347074; cat-ELCCA pre-miR-21 Dicer processing, chemiluminescence; active compounds read high; 47,000 compounds, 6% hits; in the data active = z-score above about 3, passing the limit was not always enough;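 also: plate controls were vehicle for no effect and no enzyme for full effect; higher signal means more uncleaved substrate so more Dicer inhibition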
Target sequence (Q9UPY3 whole entry, looked up): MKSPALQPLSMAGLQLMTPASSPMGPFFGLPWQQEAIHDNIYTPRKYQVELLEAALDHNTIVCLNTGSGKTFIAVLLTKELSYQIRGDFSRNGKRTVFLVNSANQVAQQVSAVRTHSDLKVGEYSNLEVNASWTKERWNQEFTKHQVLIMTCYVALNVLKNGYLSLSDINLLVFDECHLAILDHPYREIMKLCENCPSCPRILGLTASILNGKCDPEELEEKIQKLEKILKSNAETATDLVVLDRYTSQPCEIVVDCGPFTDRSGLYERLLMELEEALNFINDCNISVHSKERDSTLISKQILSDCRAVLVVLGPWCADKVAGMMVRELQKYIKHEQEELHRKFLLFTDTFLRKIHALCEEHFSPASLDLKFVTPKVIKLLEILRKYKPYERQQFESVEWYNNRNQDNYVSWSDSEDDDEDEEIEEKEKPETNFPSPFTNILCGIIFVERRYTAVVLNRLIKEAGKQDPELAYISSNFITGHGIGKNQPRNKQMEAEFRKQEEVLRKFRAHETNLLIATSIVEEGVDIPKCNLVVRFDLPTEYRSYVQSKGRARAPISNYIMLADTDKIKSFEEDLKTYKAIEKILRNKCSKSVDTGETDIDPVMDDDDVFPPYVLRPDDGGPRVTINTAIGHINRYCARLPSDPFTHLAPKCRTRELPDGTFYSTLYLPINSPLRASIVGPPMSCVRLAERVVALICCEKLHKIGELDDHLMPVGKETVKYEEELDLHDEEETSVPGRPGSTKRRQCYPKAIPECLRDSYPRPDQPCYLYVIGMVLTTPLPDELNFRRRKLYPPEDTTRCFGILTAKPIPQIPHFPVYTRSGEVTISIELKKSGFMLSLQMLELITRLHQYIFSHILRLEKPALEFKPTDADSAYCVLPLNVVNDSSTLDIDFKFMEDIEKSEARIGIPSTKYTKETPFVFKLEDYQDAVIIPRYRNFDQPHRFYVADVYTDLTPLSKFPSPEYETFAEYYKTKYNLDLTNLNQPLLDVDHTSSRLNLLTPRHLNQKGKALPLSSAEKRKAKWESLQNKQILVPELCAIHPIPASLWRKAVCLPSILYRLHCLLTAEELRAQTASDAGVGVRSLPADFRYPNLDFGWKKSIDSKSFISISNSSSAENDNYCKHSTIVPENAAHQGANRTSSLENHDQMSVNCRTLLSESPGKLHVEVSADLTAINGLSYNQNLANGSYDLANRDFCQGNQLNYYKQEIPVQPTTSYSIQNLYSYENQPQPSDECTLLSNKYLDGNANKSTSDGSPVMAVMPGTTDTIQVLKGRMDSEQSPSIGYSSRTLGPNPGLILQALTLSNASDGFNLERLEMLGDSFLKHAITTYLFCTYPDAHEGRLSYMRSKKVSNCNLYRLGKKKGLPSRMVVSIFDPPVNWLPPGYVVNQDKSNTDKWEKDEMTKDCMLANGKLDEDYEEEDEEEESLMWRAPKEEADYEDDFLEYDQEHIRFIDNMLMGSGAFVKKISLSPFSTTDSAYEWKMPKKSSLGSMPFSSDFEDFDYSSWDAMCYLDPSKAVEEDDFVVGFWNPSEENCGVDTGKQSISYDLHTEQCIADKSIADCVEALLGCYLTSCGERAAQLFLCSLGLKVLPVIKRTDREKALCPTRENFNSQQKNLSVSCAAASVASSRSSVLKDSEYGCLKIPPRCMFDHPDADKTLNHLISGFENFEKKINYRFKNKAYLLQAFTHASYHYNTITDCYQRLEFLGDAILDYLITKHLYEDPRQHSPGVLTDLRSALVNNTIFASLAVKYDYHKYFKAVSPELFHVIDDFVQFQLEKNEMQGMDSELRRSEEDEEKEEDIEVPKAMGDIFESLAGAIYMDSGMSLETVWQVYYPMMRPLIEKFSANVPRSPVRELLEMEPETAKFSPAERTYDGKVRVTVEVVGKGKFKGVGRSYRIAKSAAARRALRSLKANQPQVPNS
Active calls of the source: *. This excerpt belongs to a sample that is enriched for hits.

SMILES | Dicer processing
CC(C)c1ccc(Nc2c(Nc3ccc(C(C)C)cc3)c(=O)c2=O)cc1 | -0.03
O=C(Nc1ccc(OCc2ccccc2)cc1)Oc1ccccc1N1CCCCC1 | 4.81*
COc1cc2c(cc1OC)C(C)N(C(=S)Nc1cc(Cl)ccc1Cl)CC2 (stereo not drawn) | 1.43
CC1=NN(c2ccccc2)C(=O)/C1=C1/SC(C(=O)c2ccccc2)=NN1c1ccccc1 | 159
NC(=O)C1CCN(C(=O)/C=C/C(=O)O)CC1 | 0.65
Cc1cccnc1Nc1nc(-c2ccncc2)cs1 | 1.56
C=CCOC(=O)c1sc(N2C(=O)c3oc4ccccc4c(=O)c3C2c2cccs2)nc1C (stereo not drawn) | -0.85
CCCSc1nc2ccccc2n1CC(=O)O | -2
Oc1ccccc1C1=Nc2ccccc2N=C(C(F)(F)F)C1 | 2.56
c1ccc2[nH]c(SN3CCCCC3)nc2c1 | 0.8
COc1ccc(-c2cnc(NCc3ccc(SC)cc3)n2C)cc1 | -0.61
CC1=C(C(=O)Nc2ccc(F)cc2F)C(c2ccc3c(c2)OCO3)C2=C(CC(C)(C)CC2=O)N1 (stereo not drawn) | 3.07*
Cn1c(N2CCOCC2)nc2c1c(=O)n(Cc1ccccc1)c(=O)n2C | -0.43
C=CCN1C(=O)C(O)(c2c[nH]c3ccccc23)c2cc(Br)ccc21 (stereo not drawn) | 2.03
Cc1ccc(-c2noc(-c3ccco3)n2)cc1 | 0.03
Cc1ccc2c(c1)NC(c1ccccc1)C1=C(CC(C)(C)CC1=O)N2 (stereo not drawn) | -1.42
COc1ccc(C2CC(C(F)(F)F)n3ncc(C(=O)O)c3N2)cc1OC (stereo not drawn) | 0.76
Cc1ccc(S(C)(=O)=NC(=O)c2ccc(C(C)(C)C)cc2)cc1 (stereo not drawn) | -0.75
Cn1ncc2c(NNC(=S)Nc3ccc(F)cc3F)ncnc21 | -0.01
CCOCCOC(=O)C1=C(C)NC2=C(C(=O)CC(C)(C)C2)C1c1ccc(OC(C)=O)cc1 (stereo not drawn) | -0.49
O=C(CSCc1csc2ccccc12)NCc1ccc2c(c1)OCO2 | -0.3
O=C(Oc1cc(S(=O)(=O)c2ccc(Cl)cc2)ccc1[N+](=O)[O-])c1cc2ccccc2s1 | -2.05
CCOc1ccc(-c2nc(-c3ccc(Cl)cc3)no2)cc1OCC | 3.65*
COc1cc(C2Nc3ccccc3NC3=C2C(=O)CC(c2ccccc2)C3)cc(Br)c1O (stereo not drawn) | 4.89*
CCOC(=O)c1c(CN(C)C)n(C)c2cc(Br)c(O)c(CN(C)C)c12 | 1.91
SMILES | Dicer processing
CC1=C(C(=O)OCc2ccccc2)C(c2ccc(OCc3ccccc3)cc2)n2ncnc2N1 (stereo not drawn) | 3.1*
CCOC(=O)C/C(=N/Nc1ccccc1)C(F)(F)F | -0.73
O=C(O)C1=CS[C@@H]2/C(=C\c3cnc4n3CCOC4)C(=O)N12 | -0.23
COc1cc(C2Nc3ccccc3NC3=C2C(=O)CC(c2cccs2)C3)cc(Br)c1O (stereo not drawn) | 4.57*
Cc1ccc(/C=C2\CCCC(CN(C)C)C2=O)cc1 (stereo not drawn) | -1.62
Cc1nc(-c2ccccc2)sc1C(=O)NNS(=O)(=O)c1c(C)c(C)c(C)c(C)c1C | 1.25
COC(=O)c1sc(-c2ccc(Cl)cc2)cc1NC(=O)C(F)(F)F | 0.16
COc1ccc(CN2CCN(Cc3ccco3)CC2)c(OC)c1 | 3.58*
C/C(=N/OC(=O)Nc1cccc(C)c1)c1ccc2c(c1)CCO2 | 1.83
CC(C)Oc1ccc(C2N3CC4(C)CN2CC(C)(C3)C4=O)cc1 (stereo not drawn) | 0.16
COc1ccc(C(CC(=O)c2cccs2)SCCO)cc1OC (stereo not drawn) | -1.23
O=c1[nH]c2sc(-c3ccccc3)cc2c(=O)n1-c1ccc(Cl)c(Cl)c1 | 0.69
CCn1nc(C)cc1-c1n[nH]c(=S)o1 | 0.96
CCOC(=O)c1c(CS(=O)(=O)c2ccccc2)n(C)c2cc(Br)c(O)cc12 | 1.36
COc1ccc(-c2cnc3c(-c4ccc(OC)c(OC)c4)cnn3c2N)cc1OC | 2.97
CCOC(=O)c1c(C)n(C)c2cc(CN(C)C)c(O)c(S(=O)(=O)c3ccccc3)c12 | 3.8*
O=C(O)C1(c2ccccc2)CCCC1 | 2.43
COC(=O)c1sccc1N/C=C(\C#N)S(=O)(=O)c1cccs1 | 18.8*
Cc1cc(NC(=O)CSc2nc(N)cc(=O)[nH]2)no1 | -0.4
Cc1ccc(-c2nc(NC(=O)C3CC3)sc2C)cc1Cl | 2.03
CCOC(=O)NC(=S)c1ccc(OC)cc1 | 0.26
NC(=O)COc1ccc(-c2noc(COc3ccc(Br)cc3)n2)cc1 | -1.26
O=c1cc(-c2ccc(O)c(O)c2)oc2cc(O)cc(O)c12 | 11.6*
N#Cc1c(-c2cccnc2)c2c([nH]c1=O)-c1ccccc1SC2 | 0.62
Cc1ccnc(-n2c(=S)[nH]c3sc(C)c(C)c3c2=O)c1 | 0.49
SMILES | Dicer processing
c1ccc(CN2CN(CC3CCCO3)c3nc4ccccc4n3C2)cc1 (stereo not drawn) | -1.58
COc1ccc(S(=O)(=O)Nc2c(C)cc(O)cc2C)cc1 | 5.2*
O=C1C=C(Nc2cccc(O)c2)c2ccccc2C1=O | -5.42
Cc1ccccc1Cn1c(SC(C)C(=O)O)nc2c1c(=O)n(C)c(=O)n2C (stereo not drawn) | 0.7
CC(C)n1cc(-c2noc(-c3cccs3)n2)c(=O)n(Cc2ccccc2)c1=O | 3.15*
CC(C)(C)NC(=O)CSc1nnc(NC(=O)Cn2c(=O)oc3ccccc32)s1 | 1.62
COC(=O)C(CC(C)C)NC(=O)N1CCOCC1 (stereo not drawn) | -0.39
COc1ccc(/C(O)=C2\C(=O)C(=O)N(CCCn3ccnc3)C2c2ccc(C)cc2)cc1 (stereo not drawn) | 1.19
CCC(=O)Nc1nc(NC(=O)CC)nc(-c2ccccc2C)n1 | 2.9
O=C(Nc1ccccc1)Oc1cccc(F)c1OC(=O)Nc1ccccc1 | 3.43*
Cc1ccc(S(=O)(=O)Nc2cc(Cl)c(O)c3ncccc23)cc1 | 8.55*
Cc1cc(NCc2cccnc2)c2ncnn2n1 | 2.78
O=C(Nc1ccc(Cl)cc1)Nc1cc(C2CC2)nn1-c1ccccc1 | -0.59
COc1ccccc1OCc1nc(-c2ccc(Br)cc2)no1 | 0.47
CCOC(=O)N1CCN(S(=O)(=O)c2c(C)cc(C)cc2C)CC1 | 1.19
O=c1/c(=C\c2ccccc2)sc2nc(-c3ccccc3)nn12 | 1.08
O=C(CCSc1nnc2ccccn12)Nc1cccc(-c2nc3ccccc3s2)c1 | 6.1*
Cc1cccn2cc(-c3ccc(NS(=O)(=O)c4ccc(Cl)cc4)cc3)nc12 | 5.96*
COc1ccc(-c2c[nH]n3c(=O)cc(C)nc23)cc1OC | 0.6
CC1=C(C(=O)OCCOc2ccccc2)C(c2ccc3c(c2)OCO3)C2=C(CC(C)(C)CC2=O)N1 (stereo not drawn) | 2.12
N#C/C(=C\Nc1ccc(Cl)cn1)S(=O)(=O)c1ccc(Cl)cc1 | 1.2
COc1ccc(/C(O)=C2\C(=O)C(=O)N(CCCn3ccnc3)C2c2ccc(OC)cc2)cc1 (stereo not drawn) | 2.82
CC(NS(=O)(=O)c1ccc(N)cc1)C(=O)O (stereo not drawn) | -0.74
CCOC(=O)c1c(C)oc2ccc(OC(C)=O)cc12 | 6.69
c1ccc(NCc2ccc3c(c2)OCO3)cc1 | 1.4
SMILES | Dicer processing
Cc1cccc(C)c1NS(=O)(=O)c1ccc(NS(=O)(=O)c2ccccc2)cc1 | 0.87
Cc1cc2n(n1)C(c1sccc1C)Nc1ccccc1-2 (stereo not drawn) | 1.19
CCOC(=O)c1ccc(-n2nc(C(C)(C)C)cc2C(C)(C)C)cc1 | -0.55
O=C(O)c1ccc2nc(-c3cccc(-c4nc5ccc(C(=O)O)cc5[nH]4)c3)[nH]c2c1 | -0.63
CCn1ncc(CNC(=O)c2cnn3c(C(F)F)cc(-c4ccc(C)cc4)nc23)c1C | 0.29
CCOC(=O)c1cnn(-c2cc(C(F)(F)F)cc(C(F)(F)F)c2)c1C | 1.23
Clc1ccc(CN2CCN(C3CCCC3)CC2)cc1 | 1.06
